The values below come from PubChem BioAssay AID1851 (National Center for Advancing Translational Sciences (NCATS), 2009).

Values joined by “and” are separate entries in the source; they are usually repeats but may differ in a detail not shown here. Equal values may be shown once. Screen size: about 16,000 compounds; about 5,700 (36%) were called active. About 24% were inconclusive and are not listed. This is one part of the list. Unmarked numbers belong to inactive results. The call rests on the fitted dose curve; in most records, active means well fitted curve in the direction sought with a large enough effect; inconclusive means small, poorly fitted or top-dose-only effect, or effect the other way; inactive means no such curve, though single readings can be large or run the other way.

For orientation: AC50 means the midpoint of the concentration-response curve, whichever way the signal moves.
On the % scale 0 is the no-effect control and ±100 the full control effect.

For the assay, the target named is Cytochrome P450 1A2 (Homo sapiens) (UniProt P05177). Put plainly: Cytochrome panel assay with activity outcomes. The note with it: recombinant CYP, pro-luciferin dealkylation, luminescence, p450-cyp1a2; series mostly up to 57.1 µM; activity, negative = inhibition: at the top concentration.
Chain of Cytochrome P450 1A2 (Homo sapiens) (P05177 whole entry, looked up): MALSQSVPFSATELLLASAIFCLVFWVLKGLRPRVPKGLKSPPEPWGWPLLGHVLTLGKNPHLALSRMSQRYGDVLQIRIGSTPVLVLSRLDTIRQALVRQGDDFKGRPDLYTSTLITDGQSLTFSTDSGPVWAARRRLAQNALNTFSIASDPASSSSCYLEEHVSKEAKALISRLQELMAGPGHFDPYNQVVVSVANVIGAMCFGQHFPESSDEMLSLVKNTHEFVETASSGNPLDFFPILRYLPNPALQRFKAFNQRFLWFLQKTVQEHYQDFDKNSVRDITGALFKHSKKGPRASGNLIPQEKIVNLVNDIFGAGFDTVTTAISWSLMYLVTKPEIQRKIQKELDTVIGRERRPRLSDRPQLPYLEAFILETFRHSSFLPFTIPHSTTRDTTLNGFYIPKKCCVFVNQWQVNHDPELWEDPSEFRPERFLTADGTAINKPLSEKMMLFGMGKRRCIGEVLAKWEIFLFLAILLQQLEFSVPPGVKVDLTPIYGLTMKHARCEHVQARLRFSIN
As for `NC(=O)C1(N2CCCCC2)CCN(C(=S)Nc2ccc(Cl)cc2)CC1`, the “activity, negative = inhibition” value is -4.97%.

For `O=C(NCCN1CCN(C(=O)C(c2ccccc2)c2ccccc2)CC1)C(=O)Nc1ccccc1`, the “activity, negative = inhibition” value is -23%.

For the compound `CC(C)CC1CC(=O)OC1(C)C(=O)CSc1nc2ccccc2s1` (stereo not given), the half-maximal activity concentration (AC50) was 7080 nM (active).

On to `NNC(=O)c1ccc[n+](CCc2ccccc2)c1`, for which the activity, negative = inhibition is -20.6% [at 11.4 µM].

Turning to `Cc1cc(NC(=O)CCCC(=O)OCC(F)(F)C(F)F)cc(C)c1C(=O)O`, the “activity, negative = inhibition” value is 11.5%.

For `CCC(C)N1C(=O)S/C(=C/c2ccc(Sc3nc4ccccc4[nH]3)o2)C1=O` (stereo not given), the half-maximal activity concentration (AC50) is 2000 nM (active).

For `O=C1C[C@@H](O)[C@@H](O)[C@H]2[C@@H]3C(=O)N(C4CCCCC4)C(=O)[C@@H]3CC[C@H]12`, the activity, negative = inhibition was 4% [at 11.4 µM] and -9.85% [at 11.4 µM] and 5.4% [at 11.4 µM].

On to `COc1cccc(-c2nccc(NCc3ccc(OC)cc3OC)n2)c1`, for which the AC50 is 1000 nM (active).

Turning to `COc1cc(C2C(=O)N(C3CCCC3)CC(=O)N2Cc2ccco2)ccc1OC(C)C` (stereo not given), the “activity, negative = inhibition” value is -9.22%.

Regarding `CC(C)(C)N(NC(=O)Nc1ccccc1)C(=O)c1ccccc1Cl`, the “activity, negative = inhibition” value was 5.62%.

As to `Cc1ccc(S(=O)(=O)N[C@H](C(=O)Oc2ccc3c(C(F)(F)F)cc(=O)oc3c2)c2ccccc2)cc1`, the AC50 is 1780 nM (active).

Consider `COc1cc(C)ccc1OCCOc1cc(C)ccc1Cl`, for which the “activity, negative = inhibition” value was -29.1%.

Take `O=C(Nc1ccccc1[N+](=O)[O-])C1C(c2ccccc2)=C1c1ccccc1`: the “activity, negative = inhibition” value is -16.5%.

Take `CN(C)c1ccc(-c2nc(-n3ccnc3)c3ccccc3n2)cc1`: the half-maximal activity concentration (AC50) is 316 nM (active).

As to `CC(=O)N1CCC2(CC1)CCN(c1ccncc1)CC2`, the “activity, negative = inhibition” value was -6.29%.

With `Cc1cc(C2C(C#N)=C(N)Oc3n[nH]c(C)c32)c(C)s1` (stereo not given), the concentration at half-maximal activity (AC50) is 15800 nM (active).

Take `Cc1cc(NC(=O)c2cccc(F)c2)no1`: the AC50 is 17800 nM (active).

Take `CN1CCN(NC(=O)CN2C(=O)/C(=C/c3c(Cl)cccc3Cl)SC2=S)CC1`: the “activity, negative = inhibition” value was -7.84%.

Regarding `COc1cccc(-c2cc(NCc3cccs3)ncn2)c1`, the AC50 was 1260 nM (active).

Turning to `CC(C)(C)CNCCO`, the “activity, negative = inhibition” value was 6.23% [at 2.29 µM].

Regarding `NCCSS(=O)(=O)CCN`, the activity, negative = inhibition is -17.1% [at 2.29 µM].

`Cc1cccc(C)c1NC(=O)C[N+](C)(C)C`: the “activity, negative = inhibition” value was 0.715%.

Turning to `Cc1ccc(-n2c(SCC(=O)NCc3ccco3)nc3sc4c(c3c2=O)CC(C)(C)SC4)cc1`, the “activity, negative = inhibition” value was -16.6%.

For `CCCCCn1c(CN2CCN(c3cc(Cl)ccc3C)CC2)nc2c1c(=O)[nH]c(=O)n2C`, the “activity, negative = inhibition” value was -2.23%.

On to `N#CC(=C(/N)Sc1ccccc1N)/C(C#N)=C(/N)Sc1ccccc1N`, for which the AC50 was 12600 nM (active).

Consider `COc1ccc(CNc2ccnc(-c3cccnc3)n2)c(OC)c1`, for which the half-maximal activity concentration (AC50) was 316 nM (active).

As for `c1ccc2c(-n3ccnc3)nc(-c3ccoc3)nc2c1`, the AC50 is 501 nM (active).

As to `c1ccc(-n2ncc3c(NCCCN4CCOCC4)ncnc32)cc1`, the “activity, negative = inhibition” value was -22.5%.

Take `CCSc1nnc(-c2ccc(Cl)cc2)c2ccccc12`: the AC50 was 7080 nM (active).

Consider `COc1cccc(-c2cc(NCc3ccccc3)ncn2)c1`, for which the AC50 was 2000 nM (active).

For `Cc1ccc2ncc([N+](=O)[O-])n2c1`, the half-maximal activity concentration (AC50) is 6310 nM (active).

In the case of `Cc1ccc(S(=O)(=O)NC(CC(C)C)C(=O)Oc2ccc3c4c(c(=O)oc3c2)CCC4)cc1` (stereo not given), the AC50 was 3980 nM (active).

Regarding `CCOc1ccc(/C(O)=C2/C(=O)C(=O)N(CCOCCO)C2c2cccnc2)cc1` (stereo not given), the “activity, negative = inhibition” value was -14.1%.

On to `CC1CCCN(CC(O)COCC2COc3ccccc3O2)C1` (stereo not given), for which the “activity, negative = inhibition” value was -7.91%.

Take `Cc1cnc(CNc2ncnc3ccc(-c4ccccc4CN(C)C)cc23)cn1`: the “activity, negative = inhibition” value was -18.6%.

On to `CCC(CC)c1nnc(NC(=O)COc2ccc3c(C)cc(=O)oc3c2)s1`, for which the “activity, negative = inhibition” value is -2.2%.

Take `COc1cccc(-c2cc(NCc3cccnc3)ncn2)c1`: the AC50 is 631 nM (active).

In the case of `CCCC(O)(CCC)C(=O)NN1CCCCC1`, the “activity, negative = inhibition” value is -7.66%.

As to `COC(=O)CSc1ncc(OC)c(OC)n1`, the “activity, negative = inhibition” value is -22%.

Turning to `CC12CS(=O)(=O)CC1SC(=S)N2c1ccccn1` (stereo not given), the “activity, negative = inhibition” value was -6.29%.

`Cc1cc(NC(=O)Nc2ccc(F)cc2)no1`: the AC50 is 10000 nM (active).

Take `COCCNC(=O)C1CCN(S(=O)(=O)N2CCC3(CC2)OCCO3)CC1`: the “activity, negative = inhibition” value is -13.7%.

On to `COCCNc1ccnc(-c2cccc(NS(C)(=O)=O)c2)n1`, for which the AC50 is 2000 nM (active).

Regarding `CC(=O)[C@@H]1[C@@H]2C(=O)N(C3CCCCC3)C(=O)[C@@H]2C2c3ccccc3C=CN21` (stereo not given in full), the AC50 is 15800 nM (active).

As for `CN1CCN(CCC=C2c3ccccc3Sc3ccc(S(=O)(=O)N(C)C)cc32)CC1`, the “activity, negative = inhibition” value was -7.27%.

For the compound `Cc1nc2nc(C)c(CCC(=O)NCCCN3CCN(c4cccc(Cl)c4)CC3)c(C)n2n1`, the “activity, negative = inhibition” value was -27.2%.

`CCN(C(=S)Nc1ccccc1F)C1CCCCC1`: the half-maximal activity concentration (AC50) is 15800 nM (active).

In the case of `CCC(=O)NC(NCC1CCCO1)C(Cl)(Cl)Cl` (stereo not given), the “activity, negative = inhibition” value is 9.29%.

Consider `N[C@@H](C(=O)O)c1ccc(C(=O)O)c(O)c1`, for which the “activity, negative = inhibition” value was -18.4%.

As to `NCCNc1ncnc2ccc(Cl)cc12`, the AC50 was 1000 nM (active).

On to `O=c1cc(N2CCC(Cc3ccccc3)CC2)[nH]c(=O)n1C1CCCCC1`, for which the “activity, negative = inhibition” value is -3.97%.

In the case of `c1cncc(-c2cc(NCc3cccs3)ncn2)c1`, the AC50 is 1000 nM (active).

Turning to `COc1ccc(C2CC(=O)c3cnc(Nc4cc(C)cc(C)c4)nc3C2)cc1` (stereo not given), the AC50 is 14100 nM (active).

On to `C1=C(CN2CCOCC2)COc2c1cccc2OC[C@@H]1CNCCO1`, for which the AC50 was 12600 nM (active).

As for `CN[C@@H](c1ccncc1)[C@@H](NC)c1ccncc1`, the activity, negative = inhibition was -13.3% [at 11.4 µM].

As to `COc1cccc(-c2nccc(NCc3ccccc3OC)n2)c1`, the AC50 is 1260 nM (active).

In the case of `NC(=O)NC(=O)[C@H]1CCCC[C@@H]1C(=O)O`, the “activity, negative = inhibition” value is -6.09% [at 11.4 µM].

Take `COc1ccc(Nc2ncc3c(n2)CC(c2ccc(C)cc2)CC3=O)cc1` (stereo not given): the AC50 was 14100 nM (active).

Take `O=[N+]([O-])c1cc(Cl)cc2c1nc(NCCO)c1ccccc12`: the AC50 was 20 nM (active).

`C/C(=N\Nc1nnc(C)c(=O)[nH]1)C(=O)O`: the “activity, negative = inhibition” value is -3.43%.
